# From PubChem BioAssay
# An excerpt weighted towards active compounds, which were near 3.3% of everything screened.
# NCF1 inh: p47phox/p22phox peptide binding inhibitors, primary screen, biochemical, uHTS, NADPH oxidase regulatory subunit. fluorescence polarization, 2 h. Neutrophil cytosol factor 1 (Homo sapiens), P14598. inhibition, % at 24.7 µM. 220,000 tested, 0.53% active. AID 1274, 2008;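 note: 0% = p47phox with labelled peptide and 100% = labelled peptide alone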
# Target sequence (P14598 whole entry, looked up): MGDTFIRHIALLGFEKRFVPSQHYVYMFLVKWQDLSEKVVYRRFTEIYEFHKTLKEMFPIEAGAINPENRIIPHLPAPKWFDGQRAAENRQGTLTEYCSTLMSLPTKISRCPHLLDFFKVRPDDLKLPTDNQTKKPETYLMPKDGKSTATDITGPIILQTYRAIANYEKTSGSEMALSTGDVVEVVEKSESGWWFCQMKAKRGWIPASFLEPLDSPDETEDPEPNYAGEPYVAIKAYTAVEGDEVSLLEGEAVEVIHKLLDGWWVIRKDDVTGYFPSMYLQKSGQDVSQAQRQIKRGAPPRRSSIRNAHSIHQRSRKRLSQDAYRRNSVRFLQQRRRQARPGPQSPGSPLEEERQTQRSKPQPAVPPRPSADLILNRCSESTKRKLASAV
# 14-3-3 Bad PPI: inhibitors of 14-3-3 zeta/Bad binding, primary screen, biochemical, TR-FRET, bovine 14-3-3 zeta; 220,000 tested, 0.71% active; TR-FRET 14-3-3zeta/Dy647-pBad peptide displacement, 1 h; 14-3-3 protein zeta/delta (Bos taurus), P63103; inhibition, % at 21.7 µM;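 active = inhibition above about 70%, limit read from the data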;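 note: 0% = full 14-3-3 plus peptide FRET controls and 100% = background without 14-3-3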
# eIF4E 4G PPI: eIF4E–eIF4G protein interaction inhibitors, primary screen, biochemical, uHTS, TR-FRET, eIF4GI fragment; Eukaryotic translation initiation factor 4E (Mus musculus) + Eukaryotic translation …; TR-FRET eIF4E-eIF4GI(517-606) binding, 2 h; inhibition, % at 21.7 µM; 220,000 tested, 0.37% active; AID 782, 2007;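 note: 0% = full FRET control wells and 100% = background wells lacking eIF4GI fragment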
# Mcl1-Noxa inh: Mcl-1/Noxa binding inhibitors, primary screen, biochemical, TR-FRET, 1536-well; Induced myeloid leukemia cell differentiation protein Mcl-1 (Homo sapiens), Q07820; TR-FRET Mcl-1/Noxa peptide binding, 2 h; inhibition, % at 21.7 µM; 220,000 tested, 1.5% active; AID 1022, 2008;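 active = compounds that cut the protein-peptide binding signal by more than 50% relative to plate controls in a single-dose test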;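 note: His-tagged Mcl-1 with rhodamine Noxa BH3 peptide and terbium anti-His antibody; 0% = Mcl-1 plus Noxa peptide wells and 100% = peptide-only wells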
# Mcl1 Bid PPI: Mcl-1/Bid binding inhibitors, primary screen, biochemical, TR-FRET, 1536-well; Induced myeloid leukemia cell differentiation protein Mcl-1 (Homo sapiens), Q07820; TR-FRET Mcl-1/Bid-Dy647 peptide binding; inhibition, % at 21.7 µM; 220,000 tested, 0.97% active;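 active = compounds that cut the binding signal by more than half at the single screening dose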;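 note: His-tagged Mcl-1 with europium anti-His antibody binding Bid BH3 peptide; 0% = Mcl-1 plus peptide wells and 100% = peptide-only wells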
# Bim-Mcl-1: inhibitors of Bim peptide binding to Mcl-1, primary screen, biochemical, bead-based flow cytometry, multiplex; Bim peptide-Mcl-1 binding; 190,000 tested, 0.1% active; inhibition, % at 10 µM; Induced myeloid leukemia cell differentiation protein Mcl-1 (Homo sapiens), Q07820; AID 1009, 2008; in the data active = inhibition above about 40%;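 note: 0% = no compound tracer wells and 100% = peptide blocker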
# * marks the source's active call; other numbers are inactive results; . = no result shown; + = active, no number; [ ] = remark or other dose.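 Rule for the calls, unless noted: active = inhibition above about 30% (limit read from the data); inactive = the rest.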
SMILES,NCF1 inh,14-3-3 Bad PPI,eIF4E 4G PPI,Mcl1-Noxa inh,Mcl1 Bid PPI,Bim-Mcl-1
NNC(=S)Nc1cc(S(=O)(=O)N2CCOCC2)ccc1N1CCOCC1,-11,94*,-1,7,-45,0
O=C(O)c1ccc(/C=C2\SC(=Nc3ccccc3)N(c3ccccc3)C2=O)cc1,-2,-12,-4,12,0,0
O=C1OC(c2ccccc2)/C(=C(/O)c2ccc(Cl)cc2)C1=O (centres undefined),3,71*,-1,26,-8,-1
Cc1cccc(Nc2n[nH]c(=S)s2)c1C,19,-5,58*,20,-133,-6
O=C(O)C1CCCCC1C(=O)Nc1cc(C(F)(F)F)ccc1Cl (centres undefined),0,-19,-1,15,0,-2
Cc1nn(CC(=O)Nc2ccc3c(c2)nc2n3CCOC2)c(=O)c2ccccc12,-1,0,-2,11,0,-6
COc1nc(OC)nc(N2CCC(C(=O)NCc3cccs3)CC2)n1,-6,84*,4,-8,-40,-1
Cc1cc(C)n2c(nc3ccccc32)c1C(=O)NCc1ccccc1,-4,6,9,7,3,-2
CCc1nc(SCC(=O)Nc2ccc3c(c2)OCCO3)c2oc3ccccc3c2n1,39*,23,-5,-85,46,-2
C/C(=N/NC(=O)c1ccc2c(c1)OCO2)c1ccc(NC(=O)C(F)(F)F)cc1,34*,86*,6,-58,31,0
COCCn1nnnc1CN(Cc1ccco1)Cc1cc2cc3c(cc2[nH]c1=O)OCO3,5,5,0,-11,-1,43*
O=c1cc(-c2ccccc2Cl)oc2c(NS(=O)(=O)c3cccs3)ccc(O)c12,-9,-2,-11,-9,-47,.
Cc1nc(N)sc1-c1csc(Nc2ncccn2)n1,28,89*,-47,87*,91*,-1
Fc1cccc2sc(Nc3nc4cc5c(cc4s3)OCO5)nc12,-36,-14,6,-15,-11,-3
CCOC(=O)c1cc(-c2ccco2)nc2c1c(C)nn2-c1cccc(Cl)c1,-30,12,8,78*,49,0
COc1ccc(S(=O)(=O)N2CCN(C(=O)NC3CCCCC3)CC2)cc1OC,-15,9,-2,56*,-61,-4
CSc1ccc(/C=C(/NC(=O)c2ccc(C)cc2)C(=O)Nc2cccc(C)c2)cc1,3,4,1,18,-20,-3
Cc1ccc(Nc2nc(-c3cccnc3)nc3ccccc23)cc1,-42,-3,-4,42,11,.
O=C1N/C(=C/c2cccn2-c2ccc(F)cc2)C(=O)N1Cc1ccccc1,-26,-14,-2,7,-46,5
O=c1c2c3c(sc2[nH]c(=S)n1Cc1ccco1)CCC3,-14,21,30,76*,-50,.
CC(C)OC(=O)C(C)Nc1ccc(F)c(Cl)c1 (centres undefined),-2,2,4,17,-66,.
O=C(Nc1ccsn1)c1ccc(Cl)cc1Cl,-5,1,-3,24,-3,.
CC(C)Cc1cc(CN2CCC(CO)(Cc3cccc(C(F)(F)F)c3)CC2)[nH]n1,+,-8,0,16,9,-3
CC(=O)Nc1ccc(S(=O)(=O)N(C)c2ccc(OCC(=O)OCC(=O)NCc3ccco3)cc2)cc1,-7,1,-6,19,-20,.
CN(C)CCCN(C(=O)c1ccc(N2C(=O)CCC2=O)cc1)c1nc2c(F)cccc2s1,3,12,-2,38,8,-1
SMILES,NCF1 inh,14-3-3 Bad PPI,eIF4E 4G PPI,Mcl1-Noxa inh,Mcl1 Bid PPI,Bim-Mcl-1
O=C(NCc1cccnc1)C(=O)NCC(c1ccco1)N1CCN(c2ccccc2F)CC1 (centres undefined),-4,-25,6,10,-40,-6
Cc1cccc(C)c1NC(=O)COC(=O)c1cccnc1,-13,0,-1,56*,-18,-1
COc1ccc2[nH]c3c(C)c4ccncc4c(C)c3c2c1,92*,50,33*,86*,-10,.
CN(CC(=O)NC(=O)NC(C)(C)C)CC(=O)Nc1ccccc1Cl,-4,-3,3,22,-1,0
COc1ccc(-c2[nH]ncc2CN2CCC(OCc3ccccn3)CC2)c(F)c1,-4,3,-1,8,-12,.
Cn1c(=O)c2c(nc(SCC(=O)NCc3ccc4c(c3)OCO4)n2Cc2ccc(Cl)cc2)n(C)c1=O,8,-5,9,8,-12,-4
CCCOc1ccc(NC(=O)OC2CCN(C)CC2)cc1,-5,-5,15,22,-18,-8
O=C(/C=C/c1ccc(Cl)c([N+](=O)[O-])c1)Nc1ccc(N2CCCC2)cc1,3,-20,2,75*,-39,-8
COc1ccccc1Nc1n[nH]c(=S)s1,9,-5,-1,7,-58,-6
COC(=O)C1=C(C)NC(=S)NC1c1ccco1 (centres undefined),-8,-11,-2,-13,-48,0
CSc1nc2ccc3nc(NC(=O)c4ccccc4)sc3c2s1,0,21,0,29,55*,0
CC1C/C(=C/c2ccco2)C(=O)/C(=C/c2ccco2)C1 (centres undefined),-31,-4,15,53*,-13,16
CC1=NN(c2nc(-c3ccc(C)cc3)cs2)C(=O)C1N=Nc1cccc(C)c1 (centres undefined),-42,-2,2,-11,-59,-4
O=C(CCS(=O)(=O)c1cccs1)N1CCCC1,-2,9,50*,8,-21,-6
Cc1cc(-c2ccccc2)nc(=O)[nH]1,-5,74*,12,15,37,-1
O=C(N/N=C/c1ccc2ncccc2c1)c1ccco1,3,-11,1,52*,-31,3
CC1CCCC(NC(=O)COC(=O)c2ccccc2NC(=O)c2ccco2)C1C (centres undefined),-26,-5,0,-5,-12,0
Cc1cccc(-n2c(=O)c3c4c(sc3n3c(=S)[nH]nc23)CCC4)c1,3,-4,32*,9,-48,7
Cc1ccc(/C=C/C(=O)O)cc1S(=O)(=O)NCc1ccco1,-3,-7,-3,8,-6,-2
CCOC(=O)c1ccc(Nc2nc(-c3cccnc3)nc3ccccc23)cc1,-22,75*[fluorescence artefact?],-7,35,46,0
Cc1c(C(=O)NCc2ccccn2)oc2ccc(S(=O)(=O)N3CCOCC3)cc12,50*,1,-4,9,-6,-2
